Sfp inh – blocks B. subtilis Sfp PPTase activity | Biochemical Sfp PPTase activity, qHTS | Potency, µM, without a hit: largest response in the series, negative = inhibition, most hits filed as inhibitors | 3.5% of 310,000 active | AID 1490;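 also: the enzyme is Sfp with the accession as filed and its product quenches rhodamine fluorescence; 0% = enzyme reaction without inhibitor and -100% = no enzyme wells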
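With Hepes-Na pH 7.6 buffer containing 10 mM MgCl2, Sfp (15 nM) modified BHQ-2-YbbR (12.5 uM) using rhodamine-CoA (5 uM). Two reads 30 minutes apart at 525/598 nm yielded each well's rate.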
BAZ2B inh – blocks human BAZ2B; Q9UIF8; AlphaScreen BAZ2B-H3K14Ac peptide displacement; Potency, µM (titrated, usually from 114 µM), without a hit: at the highest dose activity change, negative = inhibition, hits mostly inhibitors; 4.4% of 360,000 active; also: % is scaled to controls: 0 for no effect and ±100 for the full control effect; nearly all actives have a fitted effect of over 60% in size
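In this displacement format the biotinylated H3(5-23) peptide acetylated at Lys14 serves as ligand at 50 nM, with BAZ2B at 50 nM in PBS pH 7.4 containing 0.01% Tween-20. Donor and acceptor beads are 10 ug/mL final.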
TDP1 block – inhibitors of human tyrosyl-DNA phosphodiesterase TDP1; Q9NUW8; recombinant TDP1, AlphaScreen DNA substrate cleavage; Potency, µM (doses to about 130 µM), inactives show at the highest dose activity change, negative = inhibition, most hits filed as inhibitors; 0.28% of 350,000 active; AID 485290; also: % is scaled to controls: 0 for no effect and ±100 for the full control effect; nearly all actives have a fitted effect of over 40% in size
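E. coli-derived human Tdp1, 1 nM final. Cpd preinc 15 min RT; substrate 15 nM final, 5 min RT; AS bead mix 10 ug/ml final, 10 min RT. Signal loss = tyrosine-FITC cleavage. No-enzyme wells = max signal.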
HP1b binding inh – inhibitors of HP1-beta chromodomain binding to methylated histone tails; 0.56% of 390,000 active; AlphaScreen HP1-beta / biotin-H3K9me3 peptide binding; AID 540317; P83916; Potency, µM (doses to about 114 µM), for the others: at the highest dose activity change, negative = inhibition, hits mostly inhibitors; also: nearly all actives have a fitted effect of over 70% in size
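HP1-beta protein (50 nM final) preincubated 30 min at room temperature with biotinylated H3(1-18)K9me3 peptide (50 nM) in PBS pH 7.4, 0.01% Tween-20, then compound added for 30 min. AlphaScreen streptavidin donor/nickel chelate acceptor beads (10 ug/mL final), 30 min dark, luminescence read.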
G9a inh – blocks human histone lysine methyltransferase G9a; Potency, µM (series often up to 102 µM), for inactives: at the top dose activity, negative = inhibition, actives largely listed as inhibitors; G9a H3K9 monomethylation, AlphaScreen, 2 h; Q96KQ7; 8.8% of 350,000 active; also: % is scaled to controls: 0 for no effect and ±100 for the full control effect; nearly all actives have a fitted effect of over 75% in size
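Enzyme 20 nM + cpd, 15 min RT; add b-H3K9 pep 500 nM / SAM 20 uM; 2 h RT; anti-H3K9me1 Ab 0.5 ug/mL + SA donor / anti-rabbit acceptor beads 20 ug/mL each, 10 min; AlphaScreen read.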
JMJD2A Tudor inh – blocks the human JMJD2A Tudor domain | O75164 | AlphaScreen JMJD2A-Tudor / H3K4me3 peptide binding | Potency, µM (doses to about 114 µM), inactives show at the highest dose activity change, negative = inhibition, actives largely listed as inhibitors | 4.4% of 390,000 active; also: % is scaled to controls: 0 for no effect and ±100 for the full control effect; nearly all actives have a fitted effect of over 50% in size
Active calls of the source: *; ? = inconclusive; · = no result given; [ ] = another dose, or the depositor's remark. The list is not random: actives were taken first. Their share in the collection is about 12%. Calls follow the shape of the dose curve; as a rule, active = well fitted curve in the direction sought with a large enough effect; inconclusive = small, poorly fitted or top-dose-only effect, or another doubt; inactive = no such curve, though single readings can be large; an effect the other way counts as inactive or inconclusive. Potency is read from the fitted curve at half-maximal effect.

SMILES | Sfp inh | BAZ2B inh | TDP1 block | HP1b binding inh | G9a inh | JMJD2A Tudor inh
S=C(NCC1CCCO1)N1CCN(c2nc(-c3ccccc3)cs2)CC1 (centres undefined) | 6% | ? | 0% | -1% | 50µM* | ?
CC(C)Cc1cc(C(=O)O)n[nH]1 | 2% | 50µM* | 3% | 1% | -49%[12.7 µM] | 25µM*
Cc1c(C)n(C)c2ccc(C(=O)NCCc3ccco3)cc12 | ? | 35µM* | 10% | ? | · | ?
COc1ccccc1C(=O)Nc1ccc(N2CCN(Cc3ccccc3)CC2)cc1 | 6% | 45µM* | 7% | ? | ? | ?
CCOc1ccc(N2C(=O)CC(NCCNc3ccc([N+](=O)[O-])cn3)C2=O)cc1 (centres undefined) | 7% | -20% | 6% | 41% | 3.2µM* | -24%
CC(/C=C1\SC(=S)N(NC(=O)c2ccc(O)cc2)C1=O)=C\c1ccccc1 | 50µM* | 32µM* | -3% | ? | ? | ?
Brc1cc(Oc2cc(Br)c(Br)c(Br)c2Br)c(Br)c(Br)c1Br | · | · | 15% | · | · | ·
CC(NC(=O)COC(=O)Cc1cccs1)c1ccc(F)cc1 (centres undefined) | · | · | · | 25% | · | -15%
COc1ccc(/C=N/N2C(C)CCCC2C)cc1O (centres undefined) | 8% | 9% | · | 13% | 5%[2.33 µM] | 2%
COc1ccc(S(=O)(=O)CCC(=O)Nc2c(C)cccc2C)cc1 | -19% | 2% | · | 36% | 40µM* | -9%
COc1ccc(CCN(C)Cc2c(O)ccc3cc(Br)ccc23)cc1OC | -10% | -37% | · | 30% | 25µM* | -25%
CC1CCCCN1C(=O)CCNS(=O)(=O)c1ccc2c(c1)c(=O)n(C)c(=O)n2C (centres undefined) | 14% | -12% | 5% | 45% | 16% | -15%
Cc1cc(C)c2c(N=NN(C)C)[nH]nc2n1 | 0% | 5% | 4% | 31% | 45µM* | -6%
COc1ccccc1N1CCN(CC(=O)Nc2c(C)n[nH]c2C)CC1 | 13% | 22% | 0% | 25% | -11%[59 µM] | -1%
COC(=O)c1ccc(Nc2ncnc3c2nc2n3CCCC2)cc1 | · | -7% | 1% | 24% | -39%[59 µM] | -15%
Clc1nnc(Cl)c2c1ncn2Cc1ccccc1 | 20% | 4% | · | 20% | 7% | -14%
O=C(Nc1cc(C(F)(F)F)ccc1Cl)c1noc2c1CCCCC2 | · | 25% | -5% | 51% | 43%[59 µM] | 21%
CN(C)CCN1CCc2ccccc21 | -9% | ? | -1% | 4% | ? | -34%
CC[N+]1(C)CC2CCC(C)(C1)C2(C)C (centres undefined) | -12% | -2% | 10% | -8% | ? | 32µM*
O=C(/C=C\c1ccco1)NC(=S)Nc1ccccc1O | ? | 50µM* | 3% | -12% | 45µM* | -12%[11.4 µM]
Cc1noc(NS(=O)(=O)c2ccc(NS(=O)(=O)c3ccc(Cl)cc3)cc2)c1C | · | · | 2% | 32% | · | -2%
CCCCCCCn1c2c(c(=N)c3c1CCC3)CCCC2 | -9% | ? | 5% | 24% | 45µM* | 1%
O=C(Nc1ccccc1C(=O)O)c1cccc(C(=O)Nc2ccccc2C(=O)O)c1 | 38% | -38% | · | 34% | ? | -15%
CC(C)Cn1c(-c2ccco2)n[nH]c1=S | -17% | ? | 4% | -8% | 7.1µM* | 4µM*
O=C(NC(c1ccc(Cl)cc1)c1c(O)ccc2ccccc12)c1ccccc1 (centres undefined) | 21% | -22% | 5% | -6% | -17%[59 µM] | -27%
SMILES | Sfp inh | BAZ2B inh | TDP1 block | HP1b binding inh | G9a inh | JMJD2A Tudor inh
ON=Cc1cccn1-c1ccccc1 | 8% | 50µM* | 2% | -10% | -36%[59 µM] | -33%
Cc1ccccc1/C=N/NC(=O)Cc1ccc(Cl)cc1 | 1% | · | 5% | 46% | -5% | 1%
CC(=O)SC[C@@H](Cc1ccccc1)C(=O)NCC(=O)OCc1ccccc1 | 20% | · | 15%[21 µM] | · | 15%[5.15 µM] | ·
Cc1cccc(N(Cc2cc(=O)[nH]c3ccccc23)C(=O)C(C)C)c1 | 23% | -1% | · | 51% | 9% | -4%[11.4 µM]
N#CCC(=O)Nc1ccc(C(=O)OCC(=O)c2ccc3c(c2)OCCO3)cc1 | -10% | -8% | 11% | -9% | 53% | 18µM*
CCN1C(=O)/C(=C\c2nc3ccccc3c(=O)n2CC)c2ccccc21 | -9% | 45µM* | 4% | ? | 63µM* | 16µM*
Cc1ccc(C)c(NC(=O)c2ccc(S(=O)(=O)N(C)CC3CCCO3)cc2)c1 (centres undefined) | · | · | · | -7% | · | -12%
COc1ccc(N2CCN(C(=O)c3cnc(N4CCCC4)nc3C)CC2)cc1 | · | -22% | 1% | 38% | -27%[12.7 µM] | -11%
COc1coc(C(O)CN)cc1=O (centres undefined) | 4% | 4% | 5% | 21% | 8%[59 µM] | -2%
COc1ccccc1C(=O)Nc1ccc(N2CCN(C(C)=O)CC2)cc1 | 20% | -5% | 2% | 25% | 6% | -3%
Cn1cc(Br)c(C(=O)Nc2sc3c(c2C(N)=O)CCCC3)n1 | -28% | -5% | · | -10% | 35µM* | -19%
O=C(O)/C=C/C(=O)NNC(=O)c1cc(-c2ccccc2)n[nH]1 | -40% | -2% | -4% | 25µM* | 20µM* | ?
COc1ccc(-c2nnc(SCC(=O)NC3CCCCC3)n2N)cc1 | · | 7% | 0% | 34% | 45µM* | -10%
Cc1cccc(NS(=O)(=O)c2cccs2)c1 | 8% | -2% | 6% | 18% | -8%[12.7 µM] | -28%
CCC(C)NC(=O)c1ccc2c(c1)N(Cc1ccccc1)C(=O)c1ccccc1S2 (centres undefined) | · | 0% | 5% | 18% | 6%[59 µM] | -20%
COC(=O)c1c(NC(=O)C(C)(C)C)sc2c1C(C(=O)OC)CC2 (centres undefined) | -12% | 1% | -6% | 42% | 17% | -10%
Cc1ccc(NC(=O)CSc2nc(-c3cccs3)cc(C(F)(F)F)n2)cc1C | · | 0% | 2% | 49% | 28%[59 µM] | 4%
Cc1cccc(NC(=O)CCNC(=O)c2ccc(Br)cc2)c1 | 20% | -1% | 8% | -12% | 11% | -12%
O=C(C1CCCN(S(=O)(=O)c2cccc3cccnc23)C1)N1CCc2ccccc21 (centres undefined) | -6% | 1% | 5% | 46% | 45µM* | -23%
O=C1/C(=C/c2ccc(F)cc2)SC(=S)N1N1CCOCC1 | -11% | -28% | · | -21% | 35%[12.7 µM] | -23%
CC(C)OC(=O)c1c(NC(=O)c2cc3nc(-c4ccccc4)cc(C(F)(F)F)n3n2)sc2c1CCCC2 | · | -2% | -8% | -6% | 13µM* | -20%
COc1ccccc1C(=O)Nc1ccc(S(=O)(=O)Nc2nc(C)cc(C)n2)cc1 | · | -11% | 2% | 38% | 1%[59 µM] | -12%
COc1ccccc1N1CCN(/N=C/c2cc(OC)c(OC(C)=O)c(OC)c2)CC1 | 7% | 5% | · | 30% | 18%[0.501 µM] | -17%
C=CCn1c(C(CC(C)C)CC(C)O)n[nH]c1=S (centres undefined) | -13% | -1% | 5% | -23% | 28µM* | 8.9µM*

Screening results (PubChem BioAssay)
